Assay outcomes deposited in PubChem by National Center for Advancing Translational Sciences (NCATS).
In the library only some 0.38% were active in any assay of this set; here they are far more common.
EPAC1 agonist: qHTS for Agonist of cAMP-regulated guanine nucleotide exchange factor 3 (EPAC1): primary screen | Rap guanine nucleotide exchange factor 3 (Homo sapiens), O95398 | EPAC1 agonist qHTS, biochemical assay; response scale: 100% = response to 6.5 mM cAMP | Potency, µM (doses to about 154 µM), for the others: at the highest dose activation, hits mostly activators | 360,000 compounds, 0.073% hits | AID 720707, 2013; also: nearly all actives have a fitted effect of over 60% in size
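Compounds were pinned as a concentration titration into mixtures of EPAC1 (100 nM), BODIPY-GDP-loaded Rap1B (250 nM) and GDP (50 uM). After 5 min at room temperature, fluorescence was followed for 30 min; activity was scaled to 6.5 mM cAMP.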
EPAC2 agonist: qHTS for Agonist of cAMP-regulated guanine nucleotide exchange factor 4 (EPAC2): primary screen; Rap guanine nucleotide exchange factor 4 (Homo sapiens), Q8WZA2; EPAC2 activation, biochemical qHTS; response scale: 100% = 6.5 mM cAMP response; Potency, µM (doses to about 154 µM), without a hit: top-dose activation, usual class: activators; 360,000 compounds, 0.079% hits; also: nearly all actives have a fitted effect of over 50% in size
Target sequence (Q8WZA2 whole entry, looked up): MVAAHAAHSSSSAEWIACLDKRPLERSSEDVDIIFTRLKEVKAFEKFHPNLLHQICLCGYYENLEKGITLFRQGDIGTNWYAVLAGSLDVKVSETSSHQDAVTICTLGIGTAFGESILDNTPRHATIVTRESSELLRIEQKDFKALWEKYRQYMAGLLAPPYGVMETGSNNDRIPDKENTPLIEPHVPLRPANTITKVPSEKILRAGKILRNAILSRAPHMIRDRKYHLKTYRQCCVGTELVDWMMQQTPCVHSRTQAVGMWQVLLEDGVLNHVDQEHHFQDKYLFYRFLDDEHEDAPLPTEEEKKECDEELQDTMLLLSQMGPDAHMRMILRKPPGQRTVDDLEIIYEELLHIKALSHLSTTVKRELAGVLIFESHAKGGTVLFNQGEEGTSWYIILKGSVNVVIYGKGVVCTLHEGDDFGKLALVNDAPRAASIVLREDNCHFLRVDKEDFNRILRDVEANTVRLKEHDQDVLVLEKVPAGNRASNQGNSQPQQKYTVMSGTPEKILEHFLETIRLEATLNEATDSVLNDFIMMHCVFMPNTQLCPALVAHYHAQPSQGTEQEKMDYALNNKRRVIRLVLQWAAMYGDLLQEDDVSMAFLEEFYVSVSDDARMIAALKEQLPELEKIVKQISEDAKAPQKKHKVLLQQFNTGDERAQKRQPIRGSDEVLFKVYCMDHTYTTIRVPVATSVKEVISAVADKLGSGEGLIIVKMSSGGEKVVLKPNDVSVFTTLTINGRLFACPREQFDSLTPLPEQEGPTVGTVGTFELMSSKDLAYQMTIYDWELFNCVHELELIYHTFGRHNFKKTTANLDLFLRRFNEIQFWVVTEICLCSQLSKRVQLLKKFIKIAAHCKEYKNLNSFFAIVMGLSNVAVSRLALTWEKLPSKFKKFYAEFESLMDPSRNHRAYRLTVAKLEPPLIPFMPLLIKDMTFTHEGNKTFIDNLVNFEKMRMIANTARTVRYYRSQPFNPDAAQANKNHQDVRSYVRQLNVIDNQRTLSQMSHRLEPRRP
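Exchange assay: 100 nM EPAC2 with 250 nM Rap1B-BODIPY-GDP and 50 uM GDP. Fluorescence (ex 480/em 540 nm) read every 5 min for 30 min at room temperature. Data normalized to 6.5 mM cAMP as agonist control.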
EPAC1 antagonist: qHTS for Antagonist of cAMP-regulated guanine nucleotide exchange factor 3 (EPAC1): primary screen; Rap guanine nucleotide exchange factor 3 (Homo sapiens), O95398; EPAC1 GEF assay, Rap1b-BODIPY-GDP exchange fluorescence; Potency, µM (titrated, usually from 115 µM), inactives show at the highest dose activity change, negative = inhibition, most hits filed as inhibitors; 360,000 compounds, 0.14% hits;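 also: plate controls were vehicle for no effect and positive control for full effect; nearly all actives have a fitted effect of over 50% in size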
EPAC2 antag: qHTS for Antagonist of cAMP-regulated guanine nucleotide exchange factor 2 (EPAC2): primary screen; EPAC2 GEF exchange of Rap1B-BODIPY-GDP, fluorescence; 360,000 compounds, 0.18% hits; AID 720708, 2013; Potency, µM (highest dose often 114 µM), for inactives: at the top dose activity, negative = inhibition, actives largely listed as inhibitors; also: % is scaled to controls: 0 for no effect and ±100 for the full control effect; nearly all actives have a fitted effect of over 45% in size
Starred values were filed as active, the others as inactive; u = inconclusive. Calls follow the shape of the dose curve; as a rule, active = well fitted curve in the direction sought with a large enough effect; inconclusive = small, poorly fitted or top-dose-only effect, or another doubt; inactive = no such curve, though single readings can be large; an effect the other way counts as inactive or inconclusive. Potency is read from the fitted curve at half-maximal effect.

SMILES | EPAC1 agonist | EPAC2 agonist | EPAC1 antagonist | EPAC2 antag
COc1ccccc1/C=C/C(=O)OCC(=O)Nc1c(C)nn(-c2ccccc2)c1C | 11% | 3% | -6% | -5%
CCOC(=O)c1ccc(S(=O)(=O)NNC(=O)Cc2csc(C)n2)cc1 | 7% | 13% | 14% | 6%
CCCC(=O)N1CCCC1(C)C(=O)Nc1ccc2nc(C)ccc2c1 (stereo not drawn) | -7% | 1% | -9% | 2%
CCCCC(=O)N(C)c1c(C)nc2ccc(C(=O)N(CC)CCN(C)C)cn12 | 0% | 11% | -13% | -4%
CCOc1cc(/C=N/Nc2ccc(S(=O)(=O)Nc3ccccc3C(=O)O)cc2[N+](=O)[O-])cc(Cl)c1O | -3% | 4% | 50µM* | 4%
CC1(Cc2ccc(Cl)cc2)C(=O)Nc2ccc(-c3cccnc3)cc21 (stereo not drawn) | -2% | 12% | -7% | 50µM*
N#C/C(C(=O)N1CCCCC1)=C1\Nc2ccccc2S1 | 2% | 6% | -9% | 5%
Cc1cc2ccccc2cc1C(=O)c1ccccc1 | 7% | 18% | -13% | 8.9µM*
COc1cc(C=NNc2ccc(S(=O)(=O)Nc3ccccc3C(=O)O)cc2[N+](=O)[O-])ccc1O | -4% | -16% | 89µM* | u
Nc1ccc(C(=O)CC(=O)Nc2ccc(Cl)cc2)cc1 | 0% | 1% | 8% | 0%
O=c1[nH]c(=S)[nH]c2c1C(c1ccc(Br)cc1)c1c([nH]c(=S)[nH]c1=O)O2 | -7% | 3% | 35µM* | 1%
O=C1c2cccc3cc([N+](=O)[O-])cc(c23)C(=O)N1CCN1CCCC1 | 3% | 3% | 7% | -14%
COc1ccc(-c2cc(=O)oc3c(O)c(O)ccc23)cc1 | 1% | 2% | 35µM* | -16%
COc1cc(OC)c(-c2c3cc(O)c(=O)cc-3oc3cc(O)c(O)cc23)cc1OC | 100µM* | 112µM* | 182% | 92%
O=C(COC(=O)C1CC1)Nc1ccccc1Sc1ccccc1 | 11% | 14% | -12% | 56µM*
COc1ccc(C(C)=NNc2ccc([N+](=O)[O-])cc2S(=O)(=O)Nc2ccccc2C(=O)O)c(OC)c1 | 8% | -1% | -28% | u
CC(C)c1cc(C(=O)NCc2ccc(F)cc2)c(N)s1 | -5% | 13% | -14% | u
COc1ccc(OC)c(NC(=O)C(C)Oc2ccc(Br)cc2)c1 (stereo not drawn) | 2% | 5% | -4% | 13µM*
N=C1SC(c2ccccc2)C(=O)N1c1ncc(Cc2ccccc2Cl)s1 (stereo not drawn) | -11% | -1% | 71µM* | -2%
CCOC(=O)C1(C)CCN1C(=O)/C=C/c1ccccc1 (stereo not drawn) | -2% | -1% | 5% | 3%
O=c1nc2s/c(=C\c3ccc(-c4ccccc4[N+](=O)[O-])o3)c(=O)n2nc1-c1ccccc1 | 112µM* | 71µM* | 61% | 25%
CC(C)(C)NC(=O)C1(C)CCC(=O)N1C1CC1 (stereo not drawn) | 0% | 2% | 1% | 3%
COc1ccccc1OCC(=O)Nc1cccc(S(=O)(=O)NC2=NCCCCC2)c1 | u | 6% | -16% | 4%
CCC(Sc1ncnc2c1nnn2-c1ccc(F)cc1)C(=O)OC (stereo not drawn) | -5% | -2% | 10% | 2%
CC(C)N1CCc2c(sc(NC(=O)c3ccc4ccccc4c3)c2C(N)=O)C1 | -64% | -83% | 20% | 91%
SMILES | EPAC1 agonist | EPAC2 agonist | EPAC1 antagonist | EPAC2 antag
N#CC(C#N)=C1C=C2C=C(N3CCOCC3)CCC2CC1 (stereo not drawn) | u | 56µM* | 152% | 79%
CC1=NN(C(=O)c2ccccc2)C(O)(c2ccc(Br)cc2)C1 (stereo not drawn) | 4% | -1% | 1% | -4%
CCOC(=O)[C@]12CCC=C1N(Cc1ccco1)C(=O)[C@H](CC(=O)N1CCOCC1)C2 | 16% | 6% | -1% | 0%
O=C(O)CCCN1C(=O)/C(=C/c2cn(-c3ccccc3)nc2-c2cccs2)SC1=S | 56µM* | u | 20% | 83%
COc1cccc(Cn2c(=O)c3ccccc3n3nc(C)cc23)c1 | 15% | 14% | -5% | 50µM*
Cc1ccccc1CN1CC2=C(CCN(Cc3ccccc3)C2=O)N2CCN=C12 | -3% | 6% | -7% | -11%
CC(=O)[C@]1(O)Cc2c(O)c3c(c(O)c2[C@@H](O[C@H]2C[C@H](N)[C@H](O)[C@H](C)O2)C1)C(=O)c1ccccc1C3=O | 100µM* | 112µM* | 127% | 105%
CCCCn1c(N)c(N(CC(C)C)C(=O)CCN2C(=O)C3CC=CCC3C2=O)c(=O)[nH]c1=O (stereo not drawn) | -2% | 12% | -2% | 3%
COC(=O)Cc1c(C)c2ccc(OC(=O)c3ccco3)cc2oc1=O | 3% | 6.3µM* | -5% | 2%
CC1=C(C(=O)OCc2ccccc2)C(c2ccccc2)NC(=O)N1CCCCCC(=O)O (stereo not drawn) | -21% | -4% | -2% | 3%
CCCSc1ccc([C@@H]2[C@@H]3C(=O)N(C)C(=O)[C@@H]3[C@]3(C(=O)OC)CCCN23)cc1OC | 0% | 13% | -15% | 8%
COc1cccc(/C=C/C(=O)OCC(=O)NC2CCCCCC2)c1 | 4% | 12% | 8% | 12%
Cc1csc(NC(=O)CSc2sc3c(O)cc(=O)[nH]c3c2C#N)n1 | 4% | 0% | 50µM* | -1%
O=C(CS(=O)(=O)c1ccccc1)c1cc2cc(F)ccc2oc1=O | 2% | 3% | u | 50µM*
O=C1S/C(=C\C=C\c2ccco2)C(=O)N1c1ccccc1 | -10% | 8% | 89µM* | -3%
CCNC(=O)C1CCCN(C(=O)c2ccccc2)CC1 (stereo not drawn) | -6% | 7% | -2% | 9%
COc1ccc(/C=N/Nc2ccc(C(=O)O)cc2)cc1Br | 4% | -1% | 5% | 56µM*
CN(C)c1ccc(/C=C(\C#N)C(=O)Nc2nc3c(s2)CCN(Cc2ccccc2)C3)cc1 | 0% | 112µM* | -3% | 193%
CC(C)(C)Nc1c(C2CCNCC2)nc2c(OCc3ccccc3)cccn12 | -7% | 1% | 14% | 6%
COc1ccc(/C=C2/SC(=S)N(c3ccc(S(=O)(=O)Nc4nccs4)cc3)C2=O)cc1 | 7% | -7% | 71µM* | 0%
